# Source: PubChem BioAssay
# An excerpt weighted towards active compounds, which were near 21% of everything screened.
# CYP2C9 act: CYP2C9 (human) activation; recombinant CYP2C9, luciferin-H conversion, luminescence; active compounds read high; factor 1 = untreated enzyme, 0 = blocked; activation factor at 5 µM; hit rate 1.4% among 96,000; AID 1024;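 active = activation factor of 2 or more for CYP2C9 at a 5 µM dose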;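 note: 0 = sulfaphenazole-blocked wells and 1 = vehicle-only wells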
# CYP2C9 inhib: blocks human cytochrome P450 2C9; P11712; CYP2C9 Supersomes, luciferin-H conversion, luminescence; inhibition, % at 5 µM; hit rate 20% among 96,000; AID 777;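 active = blocking of liver enzyme CYP2C9 beyond about 50% at 5 µM, limit read from the data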
# CYP2C19 inh: blocks human cytochrome P450 2C19; inhibition, % at 5 µM; P33261; hit rate 21% among 96,000; CYP2C19 Supersomes, luciferin-H EGE luminescence, 30 min;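 active = CYP2C19 inhibition above a set limit at 5 µM in the primary screen, cut at about 50% in these data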;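 note: plate controls were negative control wells for no effect and 2.5 mM tranylcypromine positive control for full effect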
# Target sequence (P33261 whole entry, looked up): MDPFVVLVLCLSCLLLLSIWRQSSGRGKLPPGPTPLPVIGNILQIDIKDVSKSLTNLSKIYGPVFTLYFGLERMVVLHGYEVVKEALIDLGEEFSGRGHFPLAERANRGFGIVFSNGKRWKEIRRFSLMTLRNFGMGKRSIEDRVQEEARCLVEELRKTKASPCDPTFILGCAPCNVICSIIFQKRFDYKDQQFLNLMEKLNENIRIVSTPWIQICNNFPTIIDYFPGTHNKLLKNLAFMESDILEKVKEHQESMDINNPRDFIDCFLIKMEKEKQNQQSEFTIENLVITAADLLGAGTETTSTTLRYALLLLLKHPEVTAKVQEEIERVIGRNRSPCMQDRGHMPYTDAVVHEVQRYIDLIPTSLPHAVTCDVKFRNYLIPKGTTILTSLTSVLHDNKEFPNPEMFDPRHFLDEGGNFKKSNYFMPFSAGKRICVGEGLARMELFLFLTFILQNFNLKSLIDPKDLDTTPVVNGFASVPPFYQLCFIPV
# MRP reversal: compounds reversing MRP-mediated drug resistance. H69AR cells + 2 uM doxorubicin, CellTiter-Glo, 72 h. differential viability (reversal), % at 10 µM. hit rate 0.04% among 85,000. AID 602;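 active = viability drop by adding the cancer drug above about 55%, with treated viability meeting a 40% cutoff, limit read from the data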;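 note: viability without doxorubicin minus viability with 2 µM doxorubicin for each compound; larger differential means the compound sensitizes cells more to doxorubicin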
# CYP2C19 activ: increases human CYP2C19 enzyme activity; recombinant CYP2C19, luciferin-H EGE luminescence; active compounds read high; 0 = fully inhibited enzyme, 1 = untreated enzyme; AID 1025; 96,000 tested, under 10 active; P33261; activation factor at 5 µM;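 active = activation factor of at least 2 at 5 µM in the primary screen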;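 note: 0 = wells with 2.5 mM tranylcypromine and 1 = vehicle-only wells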
# MRP-1 activ: activates MRP-1. H69AR cells + doxorubicin, viability rescue, CellTiter-Glo. viability increase, % at 10 µM. hit rate 0.61% among 140,000. AID 799;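 active = viability gain under doxorubicin at or above a set limit, the compound median plus 3 SD, cut at about 4.7% in these data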;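 note: MRP-1 overexpressing cells given doxorubicin 25 µM after compound pretreatment; 18-22 h compound pretreatment then 72 h with doxorubicin before readout; 0% = doxorubicin-only wells and 100% = vehicle-treated cells without doxorubicin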
# Starred values were filed as active, the others as inactive; x = not tested or not shown.
SMILES,CYP2C9 act,CYP2C9 inhib,CYP2C19 inh,MRP reversal,CYP2C19 activ,MRP-1 activ
CC(C)C(=O)Nc1nnc(SCC(=O)Nc2ccc3c(c2)OCO3)s1,x,x,x,x,x,0.5
CCOc1ccc(S(=O)(=O)N2CCN(c3ccccc3F)CC2)c2cccnc12,x,x,x,-0.7,x,0.7
C=CCNc1nc(-c2ccc(O)c(C(N)=O)c2)cs1,0.9,11.1,74.6*,8.4,0.3,-1.0
COc1ccc(C2c3c(-c4cc(Cl)c(C)cc4O)n[nH]c3C(=O)N2Cc2cccnc2)cc1OC (stereo unspecified),0.1,92.7*,85.7*,8.8,0.1,-1.7
O=C(NCC1CCCO1)c1sc2cc(Cl)ccc2c1Cl (stereo unspecified),x,x,x,x,x,1.3
Cc1ccc(-c2noc(CSc3nnnn3C3CCCCC3)n2)cc1,0.7,31.7,21.0,5.3,0.8,-2.7
COc1ccc2c(CC(=O)NCc3ccc4c(c3)OCO4)coc2c1,0.1,89.3*,96.5*,-15.8,0,-1.9
Cn1c(=O)c2c(nc(SCCCO)n2Cc2ccccc2Cl)n(C)c1=O,0.5,54.3*,34.4,x,0.7,-4.3
CCOC(=O)C1CCCc2c1[nH]c1c(C(=O)O)cccc21 (stereo unspecified),1,2.1,9.5,9.5,0.9,0.3
CC1(c2ccc(Cl)cc2)NC(=O)N(CC(=O)NC(=O)NCc2ccco2)C1=O (stereo unspecified),0.3,66.7*,66.2*,3.9,0.3,-0.6
COc1cccc(CN2CCCN(S(=O)(=O)c3ccc(Br)cc3)CC2)c1,1,0.1,78.7*,4.0,0.2,-4.3
Cc1cc(NC(=S)N(CCCN2CCOCC2)Cc2ccco2)ccc1Cl,x,x,x,x,x,-1.6
CCCn1c(SCC(=O)Nc2ccc(OC)cc2)nnc1-c1ccncc1,0.7,32.0,23.5,x,0.8,-3.7
CC(=O)Nc1ccc(S(=O)(=O)N2CCN(Cc3ccncc3)CC2)cc1,0.5,53.6*,94.7*,27.4,0.1,-3.0
O=C(O)c1nc(-c2ccccc2)n(-c2ccccc2)n1,x,x,x,x,x,1.3
CCOC(=O)N1CCN(C(=O)c2cn(-c3ccc(C)c(C)c3)c(=O)c3ccccc23)CC1,0.4,63.9*,23.5,-9.4,0.8,-1.2
O=C(CCN1CCC(c2ccccc2)C1)c1ccccc1 (stereo unspecified),0.4,57.9*,88.5*,x,0.1,-0.1
CCC1SC2=NC(C)=C(C(=O)OC)C(c3ccc(C)cc3)N2C1=O (stereo unspecified),0.2,79.5*,98.6*,4.9,0,2.3
CC(=O)c1cc(-c2ccccc2)n(CC(=O)NCc2cccs2)c1C,0.6,41.0,88.2*,19.8,0.1,-2.8
CC(Oc1ccccc1)C(=O)Nc1cccc(F)c1 (stereo unspecified),0.8,24.0,38.3,6.4,0.6,-2.7
CSc1ccc(/C=N/NC(=O)c2cccc(O)c2)cc1,0.8,24.8,37.9,x,0.6,-3.2
N#Cc1ccc(N2CCN(C(=O)c3cccc(F)c3)CC2)c(F)c1,0.7,31.2,91.7*,-11.5,0.1,-0.9
c1ccc2[nH]c(SCCN3CCOCC3)nc2c1,1,2.7,58.9*,-5.5,0.4,-0.1
O=C(NCc1ccccn1)c1cn(-c2ccccc2)nc1-c1ccc(Cl)cc1,x,x,x,x,x,-3.4
O=S(=O)(NCc1ccccn1)c1ccc2c(c1)OCCO2,1.4,-41.5,83.3*,-12.8,0.2,-0.9
SMILES,CYP2C9 act,CYP2C9 inhib,CYP2C19 inh,MRP reversal,CYP2C19 activ,MRP-1 activ
NNS(=O)(=O)c1ccc(Cc2ncc(C(F)(F)F)cc2Cl)s1,0.7,29.5,70.0*,11.2,0.3,-0.8
CCN1CCCC1CNC(=O)C1c2cc(OC)c(OC)cc2C(=O)N(C)C1c1cccnc1 (stereo unspecified),1,-0.7,-8.6,x,1.1,-1.0
Cc1cccc(-c2nc(CS(=O)CC(=O)N3CCN(C)CC3)c(C)o2)c1 (stereo unspecified),1,4.1,7.7,28.6,0.9,-1.9
O=C(COC(=O)CCCNC(=O)c1ccc(Cl)cc1)Nc1ccc(Br)cc1,x,x,x,x,x,-2.1
O=C(NC12CC3CC(CC(C3)C1)C2)N1CCC(O)CC1,1,4.5,0.9,-1.3,1,-1.9
O=C(CCNC(=O)c1ccccc1Cl)Nc1ccc2c(c1)OCO2,0,95.6*,59.4*,x,0.4,-0.1
CCCCNC(=O)NS(=O)(=O)c1ccc(C(=O)OC(C)C)o1,0.3,69.4*,5.2,-7.6,0.9,0.3
Cc1ccc(C(C)(C)C)cc1S(=O)(=O)Nc1cccc(S(=O)(=O)NC2=NCCC2)c1,x,x,x,x,x,-1.9
Clc1ccc(Cl)c(-c2nn3c(COc4ccccc4)nnc3s2)c1,0.5,50.1*,28.6,6.3,0.7,-0.8
Cc1ccc(N(CCC(=O)Nc2nnc(C3CC3)s2)S(=O)(=O)c2ccccc2)cc1,x,x,x,x,x,-1.8
O=C(NCCc1cccs1)C12CN(Cc3ccccc3)CC1C(c1cccc([N+](=O)[O-])c1)=NO2 (stereo unspecified),0.3,72.6*,49.9,x,0.5,-1.4
O=C(CCSCCc1ccccn1)Nc1c(F)c(F)c(F)c(F)c1F,x,x,x,x,x,-1.8
COc1ccc2c(c1)CCN=C2Cc1ccc(OC)c(OC)c1,x,x,x,x,x,-2.9
O=C(Nc1ccc2c(c1)OCO2)c1cccc(Cl)c1,0.8,22.0,70.2*,6.7,0.3,-1.5
Cc1ccccc1Cn1ccc(NC(=O)c2cnn3cccnc23)n1,0.5,50.2*,45.2,-3.4,0.5,-0.3
COC(=O)c1ccccc1NC(=O)CSc1nc(N)cc(N)n1,0.9,5.6,34.3,-21.4,0.7,-3.1
O=C1C2C3C=CC(CC3)C2C(=O)N1/N=C/c1ccc(O)c(O)c1 (stereo unspecified),x,x,x,x,x,-1.0
c1ccc(-c2cc(-c3nc(-c4ccccn4)no3)c3ccccc3n2)cc1,x,x,x,-19.2,x,x
Cc1noc2ncnc(Sc3c(Cl)cccc3Cl)c12,0.5,52.1*,97.0*,-1.2,0,-2.5
NC(=O)CSc1nnc(COc2ccccc2)n1C1CCCCC1,0.4,56.2*,79.8*,5.1,0.2,x
O=C(NCCCn1ccnc1)Nc1cccc2ccccc12,x,x,x,17.0,x,-0.6
Oc1ccc(-c2nc3ccccn3c2NCc2ccco2)cc1,0.2,77.4*,24.4,2.6,0.8,-5.7
O=C1CC2(CCCCC2)Oc2ccc(O)cc21,0.8,16.3,60.0*,x,0.4,-1.5
Oc1c(Br)cc(C2N=C(c3ccccc3Cl)NO2)cc1Br (stereo unspecified),0.8,24.0,26.1,6.1,0.7,-3.4
Cn1c(=O)oc2cc(S(=O)(=O)N3CCCC(C(=O)NCc4cccs4)C3)ccc21 (stereo unspecified),0.7,27.4,24.2,15.1,0.8,-1.4
SMILES,CYP2C9 act,CYP2C9 inhib,CYP2C19 inh,MRP reversal,CYP2C19 activ,MRP-1 activ
CCc1cccc(NC(=O)CCc2nc(-c3cccs3)no2)c1,0.2,83.4*,93.0*,2.0,0.1,-0.3
Brc1ccc(-c2nc(-c3cccnc3)no2)o1,0.5,46.8,85.4*,1.3,0.1,-1.9
Cn1cnnc1SCc1ccc(-c2ccc(Br)cc2)o1,0.4,56.1*,92.9*,-2.7,0.1,-2.6
COc1ccc(-n2c(COc3ccc(C)cc3)nnc2SCC(N)=O)cc1,0.9,6.7,16.3,-2.9,0.8,-2.3
Fc1ccc(C(c2nnnn2Cc2ccccc2)N2CCSCC2)cc1 (stereo unspecified),1,3.7,7.8,-1.3,0.9,0.0
COc1ccc(CCNC(=O)CSc2ccc3ccccc3c2)cc1OC,x,x,x,x,x,-2.0
COc1ccccc1-c1c(C)nn2c(N3CCN(Cc4ccccc4)CC3)cc(C)nc12,0.5,52.0*,56.6*,4.6,0.4,-3.9
